Laboratory results taken from PubChem BioAssay.

Experiment: P. aeruginosa biofilm formation inhibitors, primary screen, PAO1 strain, BacTiter-Glo luminescence, LB-PBS (AID 1144)
Details: 12 h, higher = more signal; call rule not given here

z-score, inactive:
COc1cc(Cc2cc3c(c(CCc4ccccc4)n2)[Si](C(C)C)(C(C)C)O[C@H]3c2ccccc2)cc(OC)c1OC 0.626
C[C@]12C(=O)N(CCO)[C@@H]3C(=O)N(c4ccc(Cl)cc4)CC=CC31O[C@@H]1/C=C\CCCOC(=O)C12 (stereo partly drawn) -0.21
COc1cc2c(cc1O)C(C)N(Cc1sc3ccccc3c1Cl)CC2 (stereo not drawn) -0.432
CN1C(=O)C2C=CC(C(O)c3ccc([N+](=O)[O-])cc3)N(Nc3ccccc3)C2C1=O (stereo not drawn) -0.898
COC(=O)[C@@]1(Cc2ccc(F)cc2)[C@H]2c3cc(C(=O)N(C)C)n(CCF)c3C[C@H]2CN1C(=O)c1ccccc1 -0.501
O=C/C=C/c1ccc(-c2ccccc2)cc1 1.68
C=C(C(=O)CC[C@@H](OC(=O)c1ccccc1-c1ccccc1C(=O)O)c1ccc(OCCO)cc1)C(C)C -0.367
COc1ccc(C#Cc2ccc3c(c2)[C@]2(C(=O)N3)[C@H](c3ccccc3OCCO)N3[C@H](c4ccccc4)[C@H](c4ccccc4)OC(=O)[C@H]3[C@@H]2C(=O)NC[C@H](O)c2ccccc2)cc1 -0.627
O=C1NC(=O)C2C1C=CC(C(O)c1ccc(F)cc1)N2Nc1ccc(Cl)cc1Cl (stereo not drawn) -0.762
C[C@@]1([C@@H](NS(=O)(=O)c2cccc3cccnc23)c2ccc(-c3ccccc3)cc2)C[C@H]1C1CCCCC1 0.33
O=C1N(Cc2ccccc2)c2ccccc2C[C@@]12N=C(c1ccc(OCCCO)cc1)O[C@H]2c1ccccc1 -0.34
COc1ccc(NN2C(C(O)c3ccccc3)C=CC3C(=O)N(C4CCCCC4)C(=O)C32)cc1 (stereo not drawn) -1.71
C[C@]1(C(=O)NC2CC2)c2ccccc2C(=O)N(Cc2cc(F)cc(C(F)(F)F)c2)[C@H]1c1ccc(CO)cc1 -1.05
O=C(CS)NCCCCCCNC(=O)[C@H]1C[C@H]2C(=O)NCC(=O)N2[C@H]1c1cccc(OCCO)c1 -0.525
COC(=O)[C@@]1(Cc2ccc(OC)cc2)[C@H]2c3cc(C(=O)N(C)C)n(Cc4c(CO)[nH]cc(C)c4=O)c3C[C@H]2CN1C(=O)c1ccccc1 -0.357
COCCCNC(=O)[C@@]1(Cc2ccccc2I)c2ccccc2C(=O)N(C2CCCCC2)[C@H]1c1ccc(CO)cc1 -1.54
COC(=O)[C@@]1(Cc2ccc(OC)cc2)[C@@H]2[C@@H](CC(=O)[C@H]2CC(=O)C(=O)N(C)C)CN1C(=O)c1ccccc1 0.327
C=C(C(=O)CC[C@@H](OC(=O)c1ccccc1-c1ccccc1C(=O)O)c1cccc(OCCO)c1)C(C)C -0.417
CC(C)C[C@@H]1NC(=O)[C@H]2C[C@@H](C(=O)O)[C@@H](c3cccc(OCCO)c3)N2C1=O -0.443
Cc1ccc(S[C@]2(C(=O)NCc3ccccc3)CC(=O)N(Cc3ccccc3C(F)(F)F)[C@@H]2c2ccc(CO)cc2I)cc1 1.59
CC(C)N1CC=CC23O[C@@H]4/C=C\CCCOC(=O)C4[C@H]2C(=O)N(C(C)CO)[C@@H]3C1=O (stereo partly drawn) -2.11
COC(=O)Cn1c(C(=O)N(C)C)cc2c1C[C@H]1CN(C(=O)c3ccccc3)[C@@](Cc3ccccc3)(C(=O)OC)[C@@H]21 -0.334
COc1c(C)cc(-c2cc3c(c(CCc4ccccc4)n2)[Si](C(C)C)(C(C)C)O[C@H]3c2ccccc2)cc1C -0.0716
CCCCCN1CC=CC23O[C@@H]4/C=C\CCCOC(=O)C4[C@H]2C(=O)N(CCCCCO)[C@@H]3C1=O (stereo partly drawn) -0.678
C[C@]1(C(=O)NCC(F)(F)F)c2ccccc2C(=O)N(Cc2cc(C(F)(F)F)cc(C(F)(F)F)c2)[C@H]1c1ccc(CO)cc1 0.878
COC(=O)C[C@H]1O[C@]2(C(=O)N(C)c3ccccc32)[C@@H](C)[C@@H]1[Si](C)(C)c1ccccc1 0.115
COc1ccc([Si](C)(C)[C@H]2[C@H](CC(=O)N3CCC[C@H]3CO)O[C@@]3(C(=O)N(C)c4ccccc43)[C@@H]2C)cc1 -0.0357
COCCOC(=O)N1C(=O)[C@@]2(c3cc(C#CCC(C(=O)OC)C(=O)OC)ccc31)[C@H](C(=O)N1CCc3cc(OC)c(OC)cc3C1)[C@H]1C(=O)O[C@H](c3ccccc3)[C@H](c3ccccc3)N1[C@@H]2c1ccccc1OCCO -0.893
